The record followed here is PubChem BioAssay (NCATS).

SMILES strings stand for the structures. Results filed as inconclusive are left out. Active and inactive are the calls of the source. Calls follow the shape of the dose curve; as a rule, active = well fitted inhibition curve with a large enough effect; inconclusive = small, poorly fitted or top-dose-only effect; inactive = no such curve, though single readings can be large or run the other way.
Also: nearly all actives have a fitted effect of over 35% in size.
Potency is read from the fitted curve at half-maximal effect.

The nature of the first assay: BET inhibitor-based combinations targeting novel dependencies in MECOM-rearranged (r) AML: SET-2 cell line (AID 2202231).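 As to viability: plate controls were DMSO treated cells for no effect and wells without cells for full effect.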 As to conditions: SET-2 AML cells viability, CellTiter-Glo luminescence, 48 h; viability: active compounds read low, concentration not given here. The method, boiled down: (§1)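 Here, 11-point titrations of each agent were applied to 500 seeded cells and incubated 48 hr; CellTiter-Glo signal, scaled against DMSO and empty wells, was integrated as AUC, then Z-scored within the individual line.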
(In ATP-based viability assays light output follows the ATP content of the culture.)
One may read the viability as a read-out of living cells in per cent, often relative to untreated cells. Regarding `O=C(O)[C@H](CC(=O)N1C[C@H]2CCCC[C@H]2C1)Cc1ccccc1`, the viability is 105% (inactive).

Consider `c1ccc2c(Oc3nc(Nc4ccc(N5CCOCC5)cc4)c4ncn(C5CCCCC5)c4n3)cccc2c1`, for which the viability was 101% (inactive).

Turning to `CCNC(=O)[C@H]1O[C@@H](n2cnc3c(N)nc(NCCc4ccc(CCC(=O)O)cc4)nc32)[C@H](O)[C@@H]1O`, the viability is 115% (inactive).

`Cc1ccc(S(=O)(=O)Cc2nc(-c3ccc(C(=O)NCc4cccnc4)cc3)oc2C)cc1`: the Potency was 18.6 µM (active).

With `COc1cc(C(=O)N2CCC(N3CCN(C)CC3)CC2)ccc1Nc1ncc2c(n1)N(C)c1ccccc1C(=O)N2C`, the Potency was 6.61 µM (active).

In the case of `CCC(C)n1ncn(-c2ccc(N3CCN(c4ccc(OC[C@H]5CO[C@](Cn6cncn6)(c6ccc(Cl)cc6Cl)O5)cc4)CC3)cc2)c1=O` (some centres undefined), the viability was 101% (inactive).

Consider `N#C[C@@H]1C[C@@H]2C[C@@H]2N1C(=O)[C@@H](N)C12CC3CC(CC(O)(C3)C1)C2`, for which the viability was 110% (inactive).

Consider `C[C@@H](NCCCc1cccc(C(F)(F)F)c1)c1cccc2ccccc12`, for which the Potency was 23.5 µM (active).

With `N[C@@H](Cc1cc(I)c(Oc2cc(I)c(O)c(I)c2)c(I)c1)C(=O)O`, the viability is 108% (inactive).

Regarding `O=C(c1ccc(Nc2nccc(-c3cc4ccccc4s3)n2)cc1)N1CCC(N2CCCC2)CC1`, the Potency is 6.61 µM (active).

Regarding `Cc1ccccc1C(=O)Nc1ccc(C(=O)N2CCCC(O)c3cc(Cl)ccc32)c(C)c1` (centres undefined), the viability is 88.6% (inactive).

For the compound `CCS(=O)(=O)N1CCC([C@@H](C)n2c(C)c(C(=O)NCc3c(OC)cc(C)[nH]c3=O)c3ccccc32)CC1`, the viability was 115% (inactive).

Take `CC(C)(C)C(=O)Oc1ccc2c(c1)nc(NC(=O)c1cccc([N+](=O)[O-])c1)n2CCCO`: the viability was 111% (inactive).

Turning to `CN[C@@H](C)[C@H]1[C@H](O)C[C@@]2(C)[C@@H]3CC[C@H]4C(C)(C)[C@@H](NC)CC[C@@]45C[C@@]35CC[C@]12C`, the viability was 106% (inactive).

A further assay in a line: BET inhibitor-based combinations targeting novel dependencies in MECOM-rearranged (r) AML: OCI-AML3 cell line (AID 2202232).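 As to viability (% of control): plate controls were DMSO vehicle wells for no effect and wells without cells for full effect.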 As to conditions: CellTiter-Glo luminescence, 48 h; Potency: OCI-AML3 viability; series mostly up to 46 µM. The method, boiled down:
as §1
For the compound `CNC(=O)c1c(-c2ccc(F)cc2)oc2cc(N(CCO)S(C)(=O)=O)c(C3CC3)cc12`, the Potency entry was “inactive”.

As for `CN1C(=O)N[C@@H](Cc2c[nH]c3c(Cl)cccc23)C1=O`, the Potency result was “inactive”.

`CC[C@@H]1C(=O)N(C)c2cnc(Nc3ccc(C(=O)NC4CCC(N5CCN(CC6CC6)CC5)CC4)cc3OC)nc2N1C(C)C` (some centres undefined): the Potency is 0.059 µM (active).

On to `C[C@@H]1CN(Cc2ccc(F)cc2)[C@@H](C)CN1C(=O)c1cc2c(C(=O)C(=O)N(C)C)cn(C)c2cc1Cl`, for which the Potency result was “inactive”.

Take `CN1CCN(c2ccc(OC(F)(F)F)c(Nc3ncc4c(n3)-c3c(c(C(N)=O)nn3CCO)CC4)c2)CC1`: the Potency was 0.059 µM (active).

For `Cc1ccc2c(c1)C(=O)[C@]1(O)CCN(c3ccccc3)C1=N2`, the Potency is 18.6 µM (active).

As to `NCCOc1cc(C(=O)Nc2cc(OCCN)c3ccccc3n2)nc(C(=O)Nc2cc(OCCN)c3ccccc3n2)c1`, the Potency entry is “inactive”.

For the compound `C=CC(=O)Nc1cccc(Sc2nc(Nc3ccc(N4CCN(C)CC4)cc3)ncc2Cl)c1`, the Potency was 13.2 µM (active).

Turning to `CC(C)c1nn(-c2c(Cl)cccc2Cl)c2nc(Cc3ccc(OCCO)cc3)[nH]c(=O)c12`, the Potency was 0.0742 µM (active).

`COc1ccc(-c2c(-c3ccc(O)cc3O)n[nH]c2C)cc1`: the Potency entry is “inactive”.

Regarding `CC(C)[C@H](CO)Nc1nc(Nc2ccc(C(=O)O)c(Cl)c2)c2ncn(C(C)C)c2n1`, the Potency entry is “inactive”.

With `FC(F)(F)c1ccc(/C=C/c2nc(COc3ccc(CCCCn4ccnn4)cc3)co2)cc1`, the Potency was 0.372 µM (active).

As to `CC(C)n1nc(-c2ccc3oc(N)nc3c2)c2c(N)ncnc21`, the Potency was 0.417 µM (active).

With `CC[C@H](NC(=O)[C@H](CS(=O)(=O)CC1CC1)N[C@@H](c1ccc(F)cc1)C(F)(F)F)C(=O)C(=O)NC1CC1`, the Potency result was “inactive”.

As for `O=C(Nc1ccc(Oc2ccnc3[nH]ccc23)c(F)c1)c1cccn(-c2ccc(F)cc2)c1=O`, the Potency is 13.2 µM (active).

As to `CNC(=O)c1nn(C)c2c1C(C)(C)Cc1cnc(Nc3ccc(N4CCN(C)CC4)cc3)nc1-2`, the Potency was 5.25 µM (active).

As to `NS(=O)(=O)c1cc(Cl)c(Cl)c(S(N)(=O)=O)c1`, the Potency result was “inactive”.

For the compound `COc1cccc2c1c(O)c(C(=O)N(C)c1ccc(C(F)(F)F)cc1)c(=O)n2C`, the Potency result is “inactive”.

Consider `O=C(Nc1ccc(F)c(C(F)(F)F)c1)Nc1nnc(-c2ccncc2)s1`, for which the Potency result is “inactive”.

Turning to `Cc1c(F)cc(C(=O)NC2CC2)cc1-c1c(F)cn2c(C(C)(C)C)nnc2c1F`, the Potency entry is “inactive”.

As to `CN(C)C/C=C/C(=O)Nc1ccc(C(=O)Nc2cccc(Nc3ncc(Cl)c(-c4c[nH]c5ccccc45)n3)c2)cc1`, the Potency is 0.0833 µM (active).

As for `CCCCc1ccc(NS(=O)(=O)c2ccc(C)c(C(=O)N3CCN(c4cccc(C)c4C)CC3)c2)cc1`, the Potency result was “inactive”.

As for `CCOC(=O)c1ccnc(CNCC(=O)N(CC)CCN(C)C)c1`, the Potency entry is “inactive”.

As for `COc1ccc(-c2c(C)nn3c(NCCN4CCOCC4)cc(C)nc23)cc1OC`, the Potency result was “inactive”.

Turning to `CCS(=O)(=O)N1CCN(c2ccc(Nc3ncc(C(N)=O)c(NC4CC4)n3)cc2)CC1`, the Potency was 13.2 µM (active).

Turning to `O=C([C@@H](Cc1cccc(C(F)(F)F)c1)NS(=O)(=O)c1cc(F)c2c(c1)CCNC2)N1CCCC1`, the Potency is 11.8 µM (active).

Regarding `O=C(O)[C@H](CC(=O)N1C[C@H]2CCCC[C@H]2C1)Cc1ccccc1`, the Potency result was “inactive”.

As to `c1ccc2c(Oc3nc(Nc4ccc(N5CCOCC5)cc4)c4ncn(C5CCCCC5)c4n3)cccc2c1`, the Potency result is “inactive”.

`CCNC(=O)[C@H]1O[C@@H](n2cnc3c(N)nc(NCCc4ccc(CCC(=O)O)cc4)nc32)[C@H](O)[C@@H]1O`: the Potency entry is “inactive”.

As for `Cc1ccc(S(=O)(=O)Cc2nc(-c3ccc(C(=O)NCc4cccnc4)cc3)oc2C)cc1`, the Potency was 0.0118 µM (active).

For the compound `COc1cc(C(=O)N2CCC(N3CCN(C)CC3)CC2)ccc1Nc1ncc2c(n1)N(C)c1ccccc1C(=O)N2C`, the Potency was 2.35 µM (active).

`CCC(C)n1ncn(-c2ccc(N3CCN(c4ccc(OC[C@H]5CO[C@](Cn6cncn6)(c6ccc(Cl)cc6Cl)O5)cc4)CC3)cc2)c1=O` (some centres undefined): the Potency was 6.45 µM (active).

Turning to `N#C[C@@H]1C[C@@H]2C[C@@H]2N1C(=O)[C@@H](N)C12CC3CC(CC(O)(C3)C1)C2`, the Potency entry is “inactive”.

On to `C[C@@H](NCCCc1cccc(C(F)(F)F)c1)c1cccc2ccccc12`, for which the Potency was 16.6 µM (active).

As for `N[C@@H](Cc1cc(I)c(Oc2cc(I)c(O)c(I)c2)c(I)c1)C(=O)O`, the Potency entry was “inactive”.

On to `O=C(c1ccc(Nc2nccc(-c3cc4ccccc4s3)n2)cc1)N1CCC(N2CCCC2)CC1`, for which the Potency was 18.6 µM (active).

`Cc1ccccc1C(=O)Nc1ccc(C(=O)N2CCCC(O)c3cc(Cl)ccc32)c(C)c1` (centres undefined): the Potency result is “inactive”.

Take `CCS(=O)(=O)N1CCC([C@@H](C)n2c(C)c(C(=O)NCc3c(OC)cc(C)[nH]c3=O)c3ccccc32)CC1`: the Potency is 5.9 µM (active).

Consider `CC(C)(C)C(=O)Oc1ccc2c(c1)nc(NC(=O)c1cccc([N+](=O)[O-])c1)n2CCCO`, for which the Potency entry is “inactive”.

For `CN[C@@H](C)[C@H]1[C@H](O)C[C@@]2(C)[C@@H]3CC[C@H]4C(C)(C)[C@@H](NC)CC[C@@]45C[C@@]35CC[C@]12C`, the viability (% of control) is 106% [at 8.46 µM] (inactive).
